Results as given in the supplement of paper PMC12494721.
Structures can show the parent of a compound that is named as a salt. Unmarked numbers belong to inactive results.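 How the source made its calls: for the amine columns active = adjusted P below 0.05 in both replicates with a change the same way and a mean fold change under 0.8 or over 1.25; inactive = the rest.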

Test system: Ruminococcus gnavus DSM 108212
Assay: fold change of 2-Phenylethylamine concentration vs plate DMSO controls (fold change (ratio)); higher = more amine produced, active = hit call of the paper (significant change in both replicates, either direction)
Conditions: incubation time: 27 h, anaerobic, 37 °C
Summary of the method: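 Using LC–triple-quadrupole MS with dynamic MRM, amines were quantified against external calibration curves and corrected for drift within each batch. Samples were whole anaerobic mGAM cultures of four gut strains, grown 27 h at 37 °C from OD 0.1 before 1:1 dilution, extracted with cold acetonitrile/methanol containing 0.1% formic acid and centrifuged. Compounds were present at 20 µM final (sweeteners at 50 µM final). The numbers are fold changes versus plate DMSO controls, each the mean of 2 biological replicates.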

| Structure (SMILES) | fold change of 2-Phenylethylamine concentration |
| --- | --- |
| COc1cc(Cc2cnc(N)nc2N)cc(OC)c1OC [Trimethoprim] (20 µM) | 0.84 |
| O=C1C(=O)c2ccccc2C(O)=C1C1CCC(c2ccc(Cl)cc2)CC1 (stereo unspecified) [Atovaquone] (20 µM) | 0.747 (active) |
| CC[C@]12CCCN3CCc4c(n(c5ccccc45)[C@@](O)(C(=O)OC)C1)[C@@H]32 [Vincamine] (20 µM) | 0.942 |
| Cc1noc(NS(=O)(=O)c2ccc(N)cc2)c1C [Sulfisoxazole] (20 µM) | 1 |
| Cc1ccc(NC(=O)c2ccc(CN3CCN(C)CC3)cc2)cc1Nc1nccc(-c2cccnc2)n1 [Imatinib] (20 µM) | 1.08 |
| COc1cc2nc(N3CCN(C(=O)c4ccco4)CC3)nc(N)c2cc1OC [Prazosin hydrochloride] (20 µM) | 0.939 |
| CCOC(=O)C1=C(COCCN)NC(C)=C(C(=O)OC)C1c1ccccc1Cl (stereo unspecified) [Amlodipine] (20 µM) | 0.918 |
| CN1[C@@H]2CC[C@H]1CC(OC(=O)C(O)c1ccccc1)C2 (mixture of isomers) [(R,S) Homatropine hydrobromide] (20 µM) | 1.01 |
| CO/N=C(\C(=O)N[C@@H]1C(=O)N2C(C(=O)O)=C(C[N+]3(C)CCCC3)CS[C@H]12)c1csc(N)n1 [Cefepime hydrochloride] (20 µM) | 0.0523 (active) |
| CCn1cc(C(=O)O)c(=O)c2cc(F)c(N3CCN(C)CC3)cc21 [Pefloxacin] (20 µM) | 0.91 |
| CN(CCOc1ccc(NS(C)(=O)=O)cc1)CCc1ccc(NS(C)(=O)=O)cc1 [Dofetilide] (20 µM) | 0.998 |
